RORg inh = inhibitors of mouse ROR gamma transcriptional activity; Drosophila S2 Gal4-RORgamma UAS-luciferase reporter, 20 h; Potency, µM (titrated, usually from 53.6 µM), for inactives: top-dose activity change, negative = inhibition, usual class: inhibitors; 310,000 tested, 5.4% active; further: potency means the concentration at half of the fitted maximal effect; nearly all actives have a fitted effect of over 60% in size
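Drosophila S2 cells stably expressing Gal4-DBD/mouse RORγ fusion under metallothionein promoter plus UAS-luciferase; compound 1 h, then 700 uM CuSO4 induction for 20 h at ambient temperature; inhibition read as reduced luminescence.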
ELG1 DNA repair = blocks ELG1-dependent DNA repair in HEK293T cells. 330,000 tested, 2.3% active. AID 504467. Potency, µM (highest dose often 46.1 µM), inactives show at the top dose activity change, negative = inhibition, hits mostly inhibitors. HEK293T ELG1-luciferase reporter, luminescence, 16 h; DNA damage induced by 5-fluorouridine; further: potency means the concentration at half of the fitted maximal effect; nearly all actives have a fitted effect of over 55% in size
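Cells (2,000 per well) received 5-fluorouridine plus test compound or DMSO and were incubated 16 hr at 37 °C, 5% CO2. Luciferase activity was read by luminescence 30 min after ONE-Glo addition; signal suppression marked inhibition of damage-induced ELG1 function.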
VP16 counter = inhibits Gal4-VP16 luciferase reporter, ROR gamma counter-screen. Drosophila S2 Gal4-VP16 UAS-luciferase, luminescence, 20 h. Potency, µM (titrated, usually from 53.6 µM), without a hit: at the top dose activity, negative = inhibition, usual class: inhibitors. 310,000 tested, 3.5% active;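 further: Gal4-VP16 expression switched on by copper sulfate through the metallothionein promoter; potency means the concentration at half of the fitted maximal effect; nearly all actives have a fitted effect of over 50% in size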
TSHR antag = blocks TSH signaling through the human TSH receptor; TSHR-expressing cells, TSH-stimulated cAMP HTRF, 2 h; stronger effect = lower value; 330,000 tested, 0.2% active; activity change, negative = inhibition, % at 11.5 µM; P16473;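 active means activity change below a set negative limit, meaning inhibition stronger than a set level, cut at about -70% in these data; inconclusive means activity change between two set negative limits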
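TSHR-expressing cells were treated with compounds, then stimulated with TSH at EC80 (4nM final) for 2 hours at 37 deg C. Cellular cAMP was measured by HTRF competition between lysate cAMP and cAMP-d2 for a cryptate-labelled anti-cAMP antibody.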
B2AR arrestin = agonists driving beta-arrestin recruitment to human beta2-adrenergic receptor. 330,000 tested, 0.02% active. beta-arrestin recruitment to beta2AR, cell-based reporter. P07550. Potency, µM (top dose mostly 46.1 µM), for the others: top-dose activation, usual class: activators;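 further: potency means the concentration at half of the fitted maximal effect; 0% = DMSO controls and full agonism = EC100 isoproterenol or metaproterenol; nearly all actives have a fitted effect of over 65% in size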
ELG1 FLuc counter = luciferase inhibition in cell-free luciferin readout for ELG1 hits. shares compounds with ELG1 DNA repair. cell-free firefly luciferase luminescence counter-screen, ViewLux. Potency, µM (top dose mostly 46.1 µM), for inactives: at the top dose activity change, negative = inhibition, actives largely listed as inhibitors. 350 tested, 3% active; further: potency means the concentration at half of the fitted maximal effect
ELG1-Luc inh = confirmation of human ELG1-dependent DNA repair inhibitors; shares compounds with ELG1 DNA repair; HEK293T ELG1-luciferase levels, luminescence; cells co-treated with 5-fluorouridine; Potency, µM (series often up to 46.1 µM), inactives show at the top dose activity change, negative = inhibition, most hits filed as inhibitors; 670 tested, 68% active; further: potency means the concentration at half of the fitted maximal effect; nearly all actives have a fitted effect of over 55% in size
ELG1 MMS Luc = MMS-stimulated human ELG1 repair inhibition, confirmed; shares compounds with ELG1 DNA repair; HEK293T luciferase-tagged ELG1 level, MMS stimulated; Potency, µM (highest dose often 46.1 µM), for inactives: at the highest dose activity change, negative = inhibition, most hits filed as inhibitors; 670 tested, 53% active; AID 624249; further: potency means the concentration at half of the fitted maximal effect; nearly all actives have a fitted effect of over 60% in size
ELG1 5-FU = confirmation of ELG1 repair inhibitors: viability with 5FU. shares compounds with ELG1 DNA repair. cell viability with 5-FU, ELG1-dependent repair. Potency, µM (top dose mostly 46.1 µM), without a hit: at the top dose activity change, negative = viability loss, most hits filed as cytotoxic. 670 tested, under 10 active;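 further: ELG1-luc HEK293T cells cotreated with 5-fluorouridine at 10 µM final; potency means the concentration at half of the fitted maximal effect; viability measured 16 h after compound addition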
ELG1 MMS viab = confirmation of ELG1 repair inhibitors: viability with MMS; Cell viability with MMS, ELG1-dependent DNA repair; AID 624251; Potency, µM (series often up to 46.1 µM), without a hit: at the top dose activity change, negative = viability loss, actives largely listed as cytotoxic; shares compounds with ELG1 DNA repair; 670 tested, 33% active;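 further: ELG1-luc HEK293T cells co-treated with 10 µM MMS; potency means the concentration at half of the fitted maximal effect; viability read 16 h after compound addition; nearly all actives have a fitted effect of over 60% in size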
Cell viab unstim = counter-screen for ELG1 repair inhibitors: unstimulated cell viability. shares compounds with ELG1 DNA repair. Potency, µM (top dose mostly 45.9 µM), without a hit: at the highest dose activity change, negative = loss of viability, usual class: cytotoxic. 900 tested, 8% active. cell viability counter-screen, unstimulated, luminescence. AID 624252;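 further: potency means the concentration at half of the fitted maximal effect; compound exposure lasted 16 hours before reading; nearly all actives have a fitted effect of over 55% in size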
FLuc enzyme = inhibits purified firefly luciferase, counter-screen for ELG1 hits. shares compounds with ELG1 DNA repair. purified firefly luciferase, luminescence counter-screen. Potency, µM (series often up to 57.5 µM), for the others: top-dose activity, negative = inhibition, actives largely listed as inhibitors. 350 tested, 10% active. AID 624253; further: potency means the concentration at half of the fitted maximal effect
An asterisk follows results filed as active; ? = inconclusive; / = no result given; [ ] = another dose, or the depositor's remark. In the library only some 7.5% were active in any assay of this set; here they are far more common. Unless noted, the call rests on the fitted dose curve; in most records, active means well fitted curve in the direction sought with a large enough effect; inconclusive means small, poorly fitted or top-dose-only effect, or another doubt; inactive means no such curve, though single readings can be large; an effect the other way counts as inactive or inconclusive. Unless noted, on the % scale 0 is the no-effect control and ±100 the full control effect.

SMILES	RORg inh	ELG1 DNA repair	VP16 counter	TSHR antag	B2AR arrestin	ELG1-Luc inh	ELG1 MMS Luc	ELG1 5-FU	ELG1 MMS viab	Cell viab unstim	others
Cc1cccc(NC(=O)CSCC(=O)N(C)CCOc2ccc(Cl)cc2)c1	/	0%	/	-2	0%	/	/	/	/	/
O=c1cnc2cnc(Oc3cccc(Cl)c3)nc2n1Cc1ccc(F)cc1	11%	/	-7%	/	/	/	/	/	/	/
CC1(C)CC(=O)C(C=Nc2ccc(O)c(N=CC3=C(O)CC(C)(C)CC3=O)c2)=C(O)C1	-14%	-9%	-1%	-3	0%	/	/	/	/	/
COc1ccc(C2CC(c3ccncc3)=NN2c2ccc(S(N)(=O)=O)cc2)cc1 (stereo not given)	/	?	/	-13	0%	/	/	/	/	?
CC(=O)Nc1ccc(NC(=O)C(C)OC(=O)/C=C/c2cn(-c3ccccc3)nc2-c2cccnc2)cc1 (stereo not given)	13µM*	1.6µM*	?	0	-1%	0.79µM*	25µM*	?	25µM*	?
O=[N+]([O-])c1ccc(S(=O)(=O)N/N=C/c2ccsc2)cc1	-13%	-8%	20%	-8	0%	/	/	/	/	/
C=CCOc1ccccc1CN1CCCN(C)CC1	?	-6%	-7%	5	-1%	/	/	/	/	/
CC(=O)Oc1ccc2c(C)c(CC(=O)N3CCN(C(=O)C4COc5ccccc5O4)CC3)c(=O)oc2c1C (stereo not given)	24%	?	-6%	2	0%	2.5µM*	?	?	?	?	ELG1 FLuc counter=-4%;FLuc enzyme=-7%
COc1ccccc1-c1oc2ccccc2c1-c1ccccc1OC	/	25%	/	-4	-1%	/	/	/	/	/
CCOc1ccc(NC(=O)CN(C)C(=O)C2CCN(c3ncnc4sc(C)c(C)c34)CC2)cc1OCC	/	15µM*	/	-12	2%	16µM*	25µM*	?	?	-14%	ELG1 FLuc counter=?;FLuc enzyme=1%
COC(=O)CNC(=O)C1CC(=O)N(CCc2ccc(F)cc2)C1 (stereo not given)	3%	-4%	1%	1	0%	/	/	/	/	/
NC(=O)c1ccsc1NC(=O)COC(=O)Cc1cccc2ccccc12	-28%	1.6µM*	4.5µM*	?	0%	?	0.63µM*	0%	1.3µM*	?
CCN(C[C@H]1N[C@@](CC)(C(=O)OC)[C@H]2C(=O)N(Cc3ccccc3)C(=O)[C@@H]12)C(=O)c1ccc(C(C)(C)C)cc1	/	3.7µM*	/	-22	-1%	?	7.1µM*	-1%	?	25µM*
COc1ccc2c(c1)c(CC(=O)Nc1ccccc1OC)c(C)n2C(=O)c1ccc(Cl)cc1	25%	-20%	-11%	-13	-1%	10µM*	?	?	?	-3%	ELG1 FLuc counter=3%;FLuc enzyme=3%
c1nc(CCO[C@H]2CCCCO2)cc2cc3c(cc12)OCO3	/	?	/	6	0%	/	/	/	/	-4%	ELG1 FLuc counter=-39%;FLuc enzyme=0.65µM*
COC(=O)c1ccc(/C=C2/SC(=S)N(CCCC(=O)Nc3ccc(O)cc3)C2=O)cc1	-3%	-2%	13%	-17	0%	/	/	/	/	/
CC1=NN(c2ccccc2)C(=O)/C1=C\c1ccc(Oc2ccc([N+](=O)[O-])cc2[N+](=O)[O-])cc1	-39%	?	?	-1	3%	/	/	/	/	/
CCOC(=O)N1CCC(NC(=O)C2CCCN(Cc3nc(-c4ccc(CC)cc4)oc3C)C2)CC1 (stereo not given)	17%	2.3µM*	?	2	0%	7.9µM*	2.5µM*	4%	3.2µM*	?	ELG1 FLuc counter=-2%;FLuc enzyme=1%
COc1ccc(-c2sc(NC(C)=O)nc2-c2ccccc2)cc1	14%	-3%	4%	3	0%	/	/	/	/	/
Cc1ccc(S(=O)(=O)N2CCCCC2)cc1NC(=O)CNc1ccc(C(F)(F)F)cc1	/	3.7µM*	/	-6	0%	?	31µM*	-3%	28µM*	?
NC(=O)c1ccccc1NC(=O)CN1CCN(Cc2ccccc2)CC1	10%	-2%	-7%	-3	4%	/	/	/	/	/
CC(=O)Oc1ccc(-c2nc(-c3ccccc3)no2)cc1	/	/	/	/	/	/	/	/	/	?
O=C(/C=C1\NC2(CCCC2)Cc2ccccc21)C(=O)N/N=C/c1ccccc1O	-1%	2.3µM*	-2%	-13	-1%	?	8.9µM*	0%	?	-5%
Cc1ccc(Nc2c(-c3ccccc3O)nc3cnccn23)cc1	?	?	?	2	0%	/	/	/	/	/
OCc1nc2ccccc2n1/N=C/c1cccs1	-10%	10%	-6%	4	0%	/	/	/	/	/
Nc1ncnc2c1ncn2[C@@H]1O[C@H](CNCc2ccc(-c3cc(C(F)(F)F)ccc3Cl)o2)[C@@H](O)[C@H]1O	/	-17%	/	15	0%	/	/	/	/	/
CCCNC(=O)COC(=O)/C=C/c1cccc(F)c1	22%	-1%	3%	10	0%	/	/	/	/	/
CCc1ccc(NC(=O)CNC(=O)c2nn(-c3ccc(OC)cc3)c(=O)c3ccccc23)cc1	-17%	-14%	-4%	-1	0%	14µM*	16%	?	-3%	?	ELG1 FLuc counter=1%;FLuc enzyme=-9%
Cc1c(C)c2cccnc2c2ncccc12	/	?	/	/	0%	/	/	/	/	/
